The source of these data is paper PMC7862700, “An all-to-all approach to the identification of sequence-specific readers for epigenetic DNA modifications on cytosine”.

Experiment in all cases: DAPPL (digital affinity profiling via proximity ligation, sequencing); 10 mM Tris-HCl pH 7.5, 50 mM NaCl, 1 mM DTT, 4% glycerol, room temperature, 30 min; GST-TFs on glutathione beads, 16-mer random dsDNA library, 0.1% formaldehyde crosslink after washing; high values mean tight binding
The target of one assay is T1, FLI1 (Homo sapiens, UniProt Q01543 1-452).
T1 sequence: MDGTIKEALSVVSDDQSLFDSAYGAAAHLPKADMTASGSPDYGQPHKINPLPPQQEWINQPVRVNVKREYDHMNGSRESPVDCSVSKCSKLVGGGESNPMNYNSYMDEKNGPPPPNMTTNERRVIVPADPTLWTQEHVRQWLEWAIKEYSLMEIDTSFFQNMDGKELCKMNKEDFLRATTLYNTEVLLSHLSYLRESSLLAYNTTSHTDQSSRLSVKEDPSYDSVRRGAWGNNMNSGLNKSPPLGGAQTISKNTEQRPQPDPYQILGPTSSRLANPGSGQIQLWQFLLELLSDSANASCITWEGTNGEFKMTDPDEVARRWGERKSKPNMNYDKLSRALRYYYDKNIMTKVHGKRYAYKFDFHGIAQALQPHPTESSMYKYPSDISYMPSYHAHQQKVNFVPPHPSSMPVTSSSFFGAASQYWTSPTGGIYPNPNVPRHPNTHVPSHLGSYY
The conditions noted are these: protein: recombinant; tags: N-terminal GST; dsDNA, one strand shown. The essentials: (§1)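 Human transcription factors were made in yeast as GST fusions, captured on glutathione beads and barcoded with DNA. With a tag-only sample included, the pool was incubated with 200 nmole of a random double-stranded 16-mer DNA library in Tris/NaCl/DTT/glycerol buffer at room temperature for 30 min, then crosslinked with 0.1% formaldehyde after washing, ligated by proximity, amplified and sequenced. For binding signal, each hexamer's read frequency for a factor is divided by its frequency for the tag-only sample.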

For a further assay, the target named is T2, ELK1 (Homo sapiens, UniProt P19419 1-428).
T2 sequence: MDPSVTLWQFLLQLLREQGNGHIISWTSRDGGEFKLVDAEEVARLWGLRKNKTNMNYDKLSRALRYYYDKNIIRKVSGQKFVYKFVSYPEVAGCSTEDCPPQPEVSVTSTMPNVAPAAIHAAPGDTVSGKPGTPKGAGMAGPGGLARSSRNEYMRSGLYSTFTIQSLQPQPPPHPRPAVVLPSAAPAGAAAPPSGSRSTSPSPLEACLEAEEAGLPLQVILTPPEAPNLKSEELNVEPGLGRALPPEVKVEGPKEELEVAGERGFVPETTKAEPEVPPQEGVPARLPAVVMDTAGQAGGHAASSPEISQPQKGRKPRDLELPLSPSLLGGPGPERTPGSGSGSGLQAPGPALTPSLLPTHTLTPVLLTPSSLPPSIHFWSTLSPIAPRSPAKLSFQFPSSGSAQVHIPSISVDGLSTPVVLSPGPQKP
The following applies: protein: recombinant; tags: N-terminal GST; dsDNA, one strand shown. In short, it runs like this: as §1

A further assay concerns the target T3, GABPA (Homo sapiens, UniProt Q06546 1-454).
T3 sequence: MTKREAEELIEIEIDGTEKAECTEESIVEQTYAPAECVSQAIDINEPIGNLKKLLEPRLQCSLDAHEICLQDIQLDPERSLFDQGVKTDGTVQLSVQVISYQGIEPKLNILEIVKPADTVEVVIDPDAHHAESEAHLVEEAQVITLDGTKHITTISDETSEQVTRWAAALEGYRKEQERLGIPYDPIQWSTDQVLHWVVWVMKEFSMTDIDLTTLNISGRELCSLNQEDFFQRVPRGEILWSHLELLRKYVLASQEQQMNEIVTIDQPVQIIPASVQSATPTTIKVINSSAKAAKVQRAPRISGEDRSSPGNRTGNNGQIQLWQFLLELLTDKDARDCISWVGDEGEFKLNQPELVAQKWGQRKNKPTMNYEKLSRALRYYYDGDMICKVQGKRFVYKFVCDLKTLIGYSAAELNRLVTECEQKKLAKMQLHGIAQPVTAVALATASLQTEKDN
The conditions noted are these: protein: recombinant; tags: N-terminal GST; dsDNA, one strand shown. In short, it runs like this: as §1

In the next assay the target is T4, ERG (Homo sapiens, UniProt P11308 1-479).
T4 sequence: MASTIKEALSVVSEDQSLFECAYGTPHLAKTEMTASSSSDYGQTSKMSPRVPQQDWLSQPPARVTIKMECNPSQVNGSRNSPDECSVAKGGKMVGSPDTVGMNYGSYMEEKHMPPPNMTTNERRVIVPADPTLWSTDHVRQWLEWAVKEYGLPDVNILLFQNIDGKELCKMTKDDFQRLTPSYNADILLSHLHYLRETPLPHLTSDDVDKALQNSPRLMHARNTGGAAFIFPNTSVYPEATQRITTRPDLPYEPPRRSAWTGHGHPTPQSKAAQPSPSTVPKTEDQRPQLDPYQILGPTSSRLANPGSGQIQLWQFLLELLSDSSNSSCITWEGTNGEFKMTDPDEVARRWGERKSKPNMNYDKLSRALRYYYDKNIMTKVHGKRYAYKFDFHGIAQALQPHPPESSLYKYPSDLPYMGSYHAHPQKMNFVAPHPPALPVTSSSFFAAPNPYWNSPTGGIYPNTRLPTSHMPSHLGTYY
The conditions noted are these: protein: recombinant; tags: N-terminal GST; dsDNA, one strand shown. The essentials:
as §1

For a further assay, the target named is ELF1 (Homo sapiens, UniProt P32519 1-619). The following applies: protein: recombinant; tags: N-terminal GST; dsDNA, one strand shown. In short, it runs like this:
as §1

Another assay deals with T5, EHF (Homo sapiens, UniProt Q9NZC4 1-300).
T5 sequence: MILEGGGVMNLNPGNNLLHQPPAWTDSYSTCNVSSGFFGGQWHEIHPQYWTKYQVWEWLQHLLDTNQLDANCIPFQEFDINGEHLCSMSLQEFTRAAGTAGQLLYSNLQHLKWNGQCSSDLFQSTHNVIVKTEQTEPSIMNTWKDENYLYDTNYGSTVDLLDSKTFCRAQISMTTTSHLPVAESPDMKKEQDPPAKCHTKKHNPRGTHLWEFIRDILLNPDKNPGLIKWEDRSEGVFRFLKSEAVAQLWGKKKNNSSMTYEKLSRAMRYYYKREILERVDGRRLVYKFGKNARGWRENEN
The following applies: protein: recombinant; tags: N-terminal GST; dsDNA, one strand shown. In short, it runs like this:
as §1

The target of a further assay is SPI1 (Homo sapiens, UniProt P17947 1-270). The following applies: protein: recombinant; tags: N-terminal GST; dsDNA, one strand shown. In short, it runs like this:
as §1

The target in a further assay is SPIB (Homo sapiens, UniProt Q01892 1-262). The following applies: protein: recombinant; tags: N-terminal GST; dsDNA, one strand shown. The essentials: as §1
SPIB, sequence (Q01892 whole entry): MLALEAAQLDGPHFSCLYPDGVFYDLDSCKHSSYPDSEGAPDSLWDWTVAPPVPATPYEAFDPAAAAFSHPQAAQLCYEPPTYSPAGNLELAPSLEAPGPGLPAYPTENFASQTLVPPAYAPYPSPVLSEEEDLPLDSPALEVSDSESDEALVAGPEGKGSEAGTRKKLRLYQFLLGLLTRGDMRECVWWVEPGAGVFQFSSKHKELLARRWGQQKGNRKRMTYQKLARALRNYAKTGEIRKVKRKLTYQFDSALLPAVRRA
In a further assay the target is T6, ELK3 (Homo sapiens, UniProt P41970 1-407).
T6 sequence: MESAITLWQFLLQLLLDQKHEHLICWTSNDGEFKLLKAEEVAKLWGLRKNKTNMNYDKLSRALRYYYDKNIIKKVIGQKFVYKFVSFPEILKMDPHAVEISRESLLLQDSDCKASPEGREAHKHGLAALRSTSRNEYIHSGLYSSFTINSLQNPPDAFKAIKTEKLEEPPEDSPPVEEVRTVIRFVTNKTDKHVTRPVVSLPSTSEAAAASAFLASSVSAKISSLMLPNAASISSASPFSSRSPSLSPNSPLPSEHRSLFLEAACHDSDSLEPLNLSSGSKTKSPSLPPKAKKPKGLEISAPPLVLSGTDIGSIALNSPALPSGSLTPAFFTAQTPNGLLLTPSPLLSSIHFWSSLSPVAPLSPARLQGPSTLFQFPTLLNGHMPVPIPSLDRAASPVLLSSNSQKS
The following applies: protein: recombinant; tags: N-terminal GST; dsDNA, one strand shown. The essentials:
as §1

Another assay has as its target T7, FEV (Homo sapiens, UniProt Q99581 1-238).
T7 sequence: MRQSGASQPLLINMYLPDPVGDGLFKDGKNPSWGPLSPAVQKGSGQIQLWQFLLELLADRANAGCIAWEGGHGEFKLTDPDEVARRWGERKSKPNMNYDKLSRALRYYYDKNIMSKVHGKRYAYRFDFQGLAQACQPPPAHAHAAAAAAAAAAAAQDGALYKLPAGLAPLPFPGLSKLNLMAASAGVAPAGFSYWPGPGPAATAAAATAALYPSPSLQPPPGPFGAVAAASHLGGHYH
The conditions noted are these: protein: recombinant; tags: N-terminal GST; dsDNA, one strand shown. In short, it runs like this:
as §1

In the next assay the target is ETV5 (Homo sapiens, UniProt P41161 1-510). The following applies: protein: recombinant; tags: N-terminal GST; dsDNA, one strand shown. The essentials:
as §1

In the next assay the target is HSF1 (Homo sapiens, UniProt Q00613 1-529). The following applies: protein: recombinant; tags: N-terminal GST; chain copies: 3; dsDNA, one strand shown. The essentials: as §1
HSF1, sequence (Q00613 whole entry): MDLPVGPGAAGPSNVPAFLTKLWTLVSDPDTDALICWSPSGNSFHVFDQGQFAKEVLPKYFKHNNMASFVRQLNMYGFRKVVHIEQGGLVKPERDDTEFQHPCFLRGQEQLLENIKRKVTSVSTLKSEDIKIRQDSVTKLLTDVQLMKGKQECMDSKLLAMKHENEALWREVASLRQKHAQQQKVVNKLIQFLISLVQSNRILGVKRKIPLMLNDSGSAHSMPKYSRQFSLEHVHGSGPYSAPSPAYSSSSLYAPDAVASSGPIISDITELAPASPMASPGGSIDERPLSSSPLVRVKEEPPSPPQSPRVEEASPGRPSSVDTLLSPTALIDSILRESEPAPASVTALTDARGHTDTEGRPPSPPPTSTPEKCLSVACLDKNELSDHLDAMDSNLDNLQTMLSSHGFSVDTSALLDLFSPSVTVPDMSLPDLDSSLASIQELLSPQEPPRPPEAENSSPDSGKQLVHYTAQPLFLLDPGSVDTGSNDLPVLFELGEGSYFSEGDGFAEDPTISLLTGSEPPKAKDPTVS
The next assay addresses T8, SPIC (Homo sapiens, UniProt Q8N5J4 1-248).
T8 sequence: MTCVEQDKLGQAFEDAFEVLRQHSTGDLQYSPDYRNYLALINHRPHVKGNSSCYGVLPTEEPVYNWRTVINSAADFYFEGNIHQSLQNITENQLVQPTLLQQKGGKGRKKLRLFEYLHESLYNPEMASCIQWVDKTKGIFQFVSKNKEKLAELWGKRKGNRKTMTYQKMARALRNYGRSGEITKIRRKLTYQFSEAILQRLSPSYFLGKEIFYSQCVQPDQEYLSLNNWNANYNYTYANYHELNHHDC
The conditions noted are these: protein: recombinant; tags: N-terminal GST; dsDNA, one strand shown. The essentials: as §1

The target in a further assay is ELF4 (Homo sapiens, UniProt Q99607 1-663). The following applies: protein: recombinant; tags: N-terminal GST; dsDNA, one strand shown. In short, it runs like this:
as §1

The next assay has as its target T9, ELK4 (Homo sapiens, UniProt P28324-2 1-405).
T9 sequence: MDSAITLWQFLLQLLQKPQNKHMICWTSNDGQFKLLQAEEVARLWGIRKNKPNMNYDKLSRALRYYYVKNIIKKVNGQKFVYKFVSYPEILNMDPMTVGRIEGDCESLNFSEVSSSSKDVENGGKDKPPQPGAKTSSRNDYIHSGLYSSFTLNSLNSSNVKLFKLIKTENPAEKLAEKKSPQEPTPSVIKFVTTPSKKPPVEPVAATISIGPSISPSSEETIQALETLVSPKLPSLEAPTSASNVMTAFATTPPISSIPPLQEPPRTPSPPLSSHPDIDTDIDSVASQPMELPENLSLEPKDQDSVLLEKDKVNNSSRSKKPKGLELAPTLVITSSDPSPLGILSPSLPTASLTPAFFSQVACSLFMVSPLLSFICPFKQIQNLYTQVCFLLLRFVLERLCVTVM
The conditions noted are these: protein: recombinant; tags: N-terminal GST; dsDNA, one strand shown. The essentials: as §1

The next assay deals with T10, ETV2 (Homo sapiens, UniProt O00321 1-342).
T10 sequence: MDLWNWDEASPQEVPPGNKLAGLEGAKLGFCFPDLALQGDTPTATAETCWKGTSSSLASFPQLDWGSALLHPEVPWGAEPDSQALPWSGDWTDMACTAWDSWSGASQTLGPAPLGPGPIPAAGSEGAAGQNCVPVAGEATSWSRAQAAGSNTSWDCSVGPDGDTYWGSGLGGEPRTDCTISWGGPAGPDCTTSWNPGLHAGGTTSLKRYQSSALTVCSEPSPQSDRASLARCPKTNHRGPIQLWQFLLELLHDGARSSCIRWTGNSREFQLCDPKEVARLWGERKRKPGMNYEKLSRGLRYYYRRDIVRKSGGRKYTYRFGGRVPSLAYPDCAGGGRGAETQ
The conditions noted are these: protein: recombinant; tags: N-terminal GST; dsDNA, one strand shown. In short, it runs like this:
as §1

Another assay addresses T11, ELF3 (Homo sapiens, UniProt P78545 1-371).
T11 sequence: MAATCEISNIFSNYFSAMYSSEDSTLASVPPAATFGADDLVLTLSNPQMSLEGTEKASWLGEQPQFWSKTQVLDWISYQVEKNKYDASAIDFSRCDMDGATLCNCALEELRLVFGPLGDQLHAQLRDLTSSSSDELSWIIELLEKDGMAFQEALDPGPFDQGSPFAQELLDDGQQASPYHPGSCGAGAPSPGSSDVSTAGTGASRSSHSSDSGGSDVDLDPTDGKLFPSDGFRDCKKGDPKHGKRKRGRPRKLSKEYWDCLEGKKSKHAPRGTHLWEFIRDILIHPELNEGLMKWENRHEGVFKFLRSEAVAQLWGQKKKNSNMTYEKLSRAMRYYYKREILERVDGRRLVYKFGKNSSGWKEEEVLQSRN
The following applies: protein: recombinant; tags: N-terminal GST; dsDNA, one strand shown. In short, it runs like this: as §1

The next assay has as its target CRX (Homo sapiens, UniProt O43186 1-299). The following applies: protein: recombinant; tags: N-terminal GST; dsDNA, one strand shown. The essentials: as §1
Another assay concerns the target ETV1 (Homo sapiens, UniProt P50549 1-477). The conditions noted are these: protein: recombinant; tags: N-terminal GST; dsDNA, one strand shown. In short, it runs like this:
as §1

ETV5, sequence (P41161 whole entry): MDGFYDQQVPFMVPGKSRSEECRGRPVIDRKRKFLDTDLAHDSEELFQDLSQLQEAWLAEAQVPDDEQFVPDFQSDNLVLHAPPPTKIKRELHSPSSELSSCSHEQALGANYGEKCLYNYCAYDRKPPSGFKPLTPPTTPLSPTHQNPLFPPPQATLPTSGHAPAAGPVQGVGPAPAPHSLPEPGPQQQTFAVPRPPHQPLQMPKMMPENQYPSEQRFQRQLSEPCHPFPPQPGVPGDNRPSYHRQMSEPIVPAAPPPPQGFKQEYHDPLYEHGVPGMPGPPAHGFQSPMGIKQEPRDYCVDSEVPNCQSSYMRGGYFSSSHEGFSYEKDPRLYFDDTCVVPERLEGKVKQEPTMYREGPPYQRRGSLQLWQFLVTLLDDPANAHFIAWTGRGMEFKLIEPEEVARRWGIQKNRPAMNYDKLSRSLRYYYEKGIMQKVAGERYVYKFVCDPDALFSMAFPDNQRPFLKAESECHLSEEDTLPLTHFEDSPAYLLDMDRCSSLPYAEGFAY
ELF4, sequence (Q99607 whole entry): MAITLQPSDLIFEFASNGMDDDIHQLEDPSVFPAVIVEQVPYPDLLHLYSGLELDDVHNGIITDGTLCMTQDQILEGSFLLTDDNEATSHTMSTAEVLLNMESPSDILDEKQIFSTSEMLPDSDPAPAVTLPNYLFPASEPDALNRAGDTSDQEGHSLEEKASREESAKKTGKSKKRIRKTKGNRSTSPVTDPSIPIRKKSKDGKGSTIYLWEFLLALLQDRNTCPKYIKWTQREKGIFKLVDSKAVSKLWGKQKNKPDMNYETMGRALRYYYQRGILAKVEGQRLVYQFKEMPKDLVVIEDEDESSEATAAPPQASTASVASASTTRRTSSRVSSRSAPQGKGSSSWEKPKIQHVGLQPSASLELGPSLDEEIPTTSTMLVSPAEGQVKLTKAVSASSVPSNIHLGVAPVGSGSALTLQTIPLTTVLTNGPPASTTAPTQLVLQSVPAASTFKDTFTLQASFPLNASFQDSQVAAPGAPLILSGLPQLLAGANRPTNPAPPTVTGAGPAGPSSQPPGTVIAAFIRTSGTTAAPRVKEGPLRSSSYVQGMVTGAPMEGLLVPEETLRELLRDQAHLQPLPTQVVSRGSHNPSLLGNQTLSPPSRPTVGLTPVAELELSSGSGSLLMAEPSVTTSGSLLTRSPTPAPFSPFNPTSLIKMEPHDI
ETV1, sequence (P50549 whole entry): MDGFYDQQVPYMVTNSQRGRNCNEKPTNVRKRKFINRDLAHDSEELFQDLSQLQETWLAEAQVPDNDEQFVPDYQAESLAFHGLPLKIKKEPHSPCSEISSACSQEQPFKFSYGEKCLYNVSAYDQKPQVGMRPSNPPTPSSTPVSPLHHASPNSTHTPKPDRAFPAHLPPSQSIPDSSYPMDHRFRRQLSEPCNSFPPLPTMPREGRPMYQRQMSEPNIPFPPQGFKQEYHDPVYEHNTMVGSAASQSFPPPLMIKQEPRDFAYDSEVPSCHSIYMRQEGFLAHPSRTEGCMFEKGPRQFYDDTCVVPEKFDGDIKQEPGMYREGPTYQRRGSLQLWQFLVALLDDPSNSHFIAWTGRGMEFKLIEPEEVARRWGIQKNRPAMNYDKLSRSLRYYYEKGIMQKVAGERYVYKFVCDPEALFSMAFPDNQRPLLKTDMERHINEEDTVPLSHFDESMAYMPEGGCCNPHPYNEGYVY
CRX, sequence (O43186 whole entry): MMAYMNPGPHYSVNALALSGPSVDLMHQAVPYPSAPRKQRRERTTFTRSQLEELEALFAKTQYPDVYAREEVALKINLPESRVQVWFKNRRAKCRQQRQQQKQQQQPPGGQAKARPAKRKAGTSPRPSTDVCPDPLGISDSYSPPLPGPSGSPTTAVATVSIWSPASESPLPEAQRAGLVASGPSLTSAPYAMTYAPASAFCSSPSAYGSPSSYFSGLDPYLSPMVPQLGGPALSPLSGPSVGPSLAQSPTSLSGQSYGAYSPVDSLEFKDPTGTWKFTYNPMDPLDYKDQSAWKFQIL
ELF1, sequence (P32519 whole entry): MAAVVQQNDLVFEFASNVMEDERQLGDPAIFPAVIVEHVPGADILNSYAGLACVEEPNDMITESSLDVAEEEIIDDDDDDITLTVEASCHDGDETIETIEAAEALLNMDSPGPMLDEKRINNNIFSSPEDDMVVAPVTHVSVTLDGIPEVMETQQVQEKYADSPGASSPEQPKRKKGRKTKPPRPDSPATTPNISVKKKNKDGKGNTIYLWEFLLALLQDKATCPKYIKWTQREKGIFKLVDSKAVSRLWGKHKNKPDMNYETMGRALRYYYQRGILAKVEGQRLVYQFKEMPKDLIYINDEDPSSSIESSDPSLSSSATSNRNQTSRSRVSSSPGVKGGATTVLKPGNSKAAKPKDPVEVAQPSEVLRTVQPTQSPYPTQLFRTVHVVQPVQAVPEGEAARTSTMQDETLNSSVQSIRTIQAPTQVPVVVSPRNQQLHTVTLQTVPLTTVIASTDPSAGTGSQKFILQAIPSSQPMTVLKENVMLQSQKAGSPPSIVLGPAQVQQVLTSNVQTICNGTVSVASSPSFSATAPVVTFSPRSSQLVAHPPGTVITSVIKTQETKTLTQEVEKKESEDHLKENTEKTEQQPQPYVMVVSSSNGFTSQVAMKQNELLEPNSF

For the sequence TAGCAA, the binding signal was 1.15 fold enrichment (6-mer frequency, TF over GST control) in the assay with FLI1; 1.21 fold enrichment (6-mer frequency, TF over GST control) with ELK1; 1.21 fold enrichment (6-mer frequency, TF over GST control) with GABPA; 1.17 fold enrichment (6-mer frequency, TF over GST control) in the assay with ERG; 1.23 fold enrichment (6-mer frequency, TF over GST control) in the assay with ELF1; 1.23 fold enrichment (6-mer frequency, TF over GST control) with EHF. Besides, the binding signal in the assay with SPI1 is 1.21 fold enrichment (6-mer frequency, TF over GST control); with SPIB, 1.34 fold enrichment (6-mer frequency, TF over GST control); with ELK3, 1.24 fold enrichment (6-mer frequency, TF over GST control); with FEV, 1.17 fold enrichment (6-mer frequency, TF over GST control); with ETV5, 1.33 fold enrichment (6-mer frequency, TF over GST control); with HSF1, 1.59 fold enrichment (6-mer frequency, TF over GST control). Further, the binding signal with SPIC was 1.14 fold enrichment (6-mer frequency, TF over GST control); in the assay with ELF4 it was 1.34 fold enrichment (6-mer frequency, TF over GST control); with ELK4, 1.38 fold enrichment (6-mer frequency, TF over GST control); with ETV2, 1.36 fold enrichment (6-mer frequency, TF over GST control); with ELF3 it was 1.36 fold enrichment (6-mer frequency, TF over GST control); with CRX, 1.46 fold enrichment (6-mer frequency, TF over GST control). The binding signal with ETV1 is 1.23 fold enrichment (6-mer frequency, TF over GST control).
